Source: PubChem BioAssay AID588674 (Broad Institute, 2011)
In all, about 360,000 compounds went through this assay and about 1,800 (0.5%) were called active. This excerpt belongs to a sample that is enriched for actives. Values without a mark were called inactive.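 Rule for the calls: active = mean inhibition of at least 75% with every replicate also reaching 75%; inconclusive = mean inhibition at least 75% but some replicate below; inactive = mean inhibition below 75%.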

assay: Shn3 3'UTR reporter decrease in osteoblasts – cell-based, Clone20 osteoblasts, firefly luciferase, set 2, Schnurri-3 inhibitor project, primary screen (AID 588674); conditions: Clone20 osteoblast Shn3 3'UTR firefly luciferase, 24 h; at 12.5 µM; hits give high values;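 note: 0% = median of neutral control wells and 100% = pilot-screen positive control compound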

SMILES	inhibition
O=C1NC(=O)C(CCc2ccccn2)(Cc2cccc(Cl)c2Cl)C(=O)N1c1ccc(Br)cc1 (stereo not given)	13.7%
O=C1C2CCN(CC2)C1(CO)CO	-25.5%
O=C(c1ccccc1)C(O)(CN1CCCCC1)c1ccccc1 (stereo not given)	5.93%
CCN1C(=O)C(=Cc2c(C)n(CC(=O)NCC3CCCO3)c3ccccc23)C(=O)N(CC)C1=S (stereo not given)	1.7%
Clc1ccc2nc3c(c(-c4ccccc4)c2c1)CNCC3	14.4%
Cc1ccc(N2C(=O)NC(=O)C(CCc3ccncc3)(Cc3cccc(Cl)c3Cl)C2=O)cc1 (stereo not given)	-0.01%
Cc1ccc(S(=O)(=O)N(C)c2ccc(C(=O)NCC3(N(C)C)CCCCC3)cc2)cc1	-2.63%
C[C@]12CCC3C(CC[C@H]4[C@H](O)[C@H](O)CC[C@]34C)C1CCC2=O (stereo not given in full)	-16.7%
Cc1ccc(C2CN(C)CC2C(=O)c2ccc(F)cc2)cc1 (stereo not given)	6.66%
CC(=O)OC1C2(CC3N4C(=O)C5(CO)SSC4(CC31O)C(=O)N5C)OC(C)C(C)(C)C2=O (stereo not given)	98.1% (active)
CCC(C)(O)C(=O)OC1C(=O)OC2CC3C(C)=CC(=O)C(O)C3(C)C3C4(O)OCC23C1C(C)C4O (stereo not given)	91.5% (active)
CCCCCCCCCCCCn1ccc(=N)cc1	90.6% (active)
CN1C2C=C(N(C(=O)c3ccc(Cl)cc3)c3ccccc3)CC1CC2 (stereo not given)	-7.65%
CCC(=O)c1ccc(OCC(=O)N2CCN(CC(=O)Nc3ccc(C)cc3)CC2)cc1	19.6%
Nc1ccc(C(=O)N/N=C2/CN3CCC2CC3)cc1	-22.5%
